Results filed as inconclusive are left out. A number with no mark means an inactive call. Active and inactive are the calls of the source. Calls come from the whole dose curve; as a rule, active = well fitted inhibition curve with a large enough effect; inconclusive = small, poorly fitted or top-dose-only effect; inactive = flat fitted curve, though single readings scatter.
System: AA1029
Assay: qHTS profiling for inhibitors of Plasmodium falciparum proliferation (AID 504749); note: nearly all actives have a fitted effect of over 60% in size;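 for activity, negative = inhibition: 0% = DMSO vehicle and full inhibition = artemisinin control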
Details: P. falciparum in erythrocytes, SYBR Green DNA, 72 h; series mostly up to 28.7 µM; activity, negative = inhibition: at the top concentration
Method in brief: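 Each compound contacts P. falciparum-infected red blood cells for 72 h at 37 C; lysis buffer (Tris, EDTA, saponin, Triton X, SYBR Green I) is added and fluorescence measured next morning; values normalized to controls.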
Potency is the fitted concentration of half-maximal effect.

First: C[C@H]1OC(OC2C(O)[C@@H](O)C(OC3C(O)[C@@H](O)C(O)O[C@@H]3CO)O[C@@H]2CO)[C@H](O)C(O)C1N[C@H]1C=C(CO)[C@@H](O)[C@H](O)C1O (some centres not stated)
Second: NC[C@@H]1O[C@H](OC2[C@@H](CO)O[C@@H](OC3[C@H](O)[C@H](N)C[C@H](N)[C@H]3OC3O[C@H](CO)[C@@H](O)[C@H](O)[C@@H]3N)[C@H]2O)C(N)[C@H](O)[C@@H]1O (some centres not stated)
The “activity, negative = inhibition” value of the first is lower: 0.36% for the first, 0.525% for the second.

Compared with `CCN(CC)CC(=O)Nc1c(C)cc(C)cc1C`, `CN(C)CC/C=C1\c2ccccc2COc2ccc(CC(=O)O)cc21` is higher in “activity, negative = inhibition” value: -16.2% for the first, 5.17% for the second.

First: NC(=O)c1ncn(C2OC(CO)C(O)C2O)c1N (configuration not stated)
Second: OCCN1CC(O)C(O)C(O)C1CO (configuration not stated)
The “activity, negative = inhibition” value of the first is lower: 1.14% for the first, 9.91% for the second.

Going from `CC1(Cn2ccnn2)[C@H](C(=O)O)N2C(=O)C[C@H]2S1(=O)=O` (some centres not stated) to `COc1cccc(OC)c1C(=O)NC1C(=O)N2C1SC(C)(C)C2C(=O)O` (configuration not stated), the “activity, negative = inhibition” value falls from 9.79% to 2.78%.

Going from `CCCC(=O)O[C@]1(C(=O)COC(C)=O)CC[C@H]2C3C[C@H](F)C4=CC(=O)C=CC4(C)[C@@]3(F)[C@@H](O)CC21C` (some centres not stated) to `CC(=O)OCC(=O)[C@@]1(O)CCC2C3C[C@H](C)C4=CC(=O)C=CC4(C)C3C(O)CC21C` (some centres not stated), the “activity, negative = inhibition” value rises from -20.3% to 0.805%.

First: CC(CCC(=O)O)C1CCC2C3C(=O)C[C@@H]4CC(=O)CC[C@@]4(C)C3CC(=O)[C@]12C (some centres not stated)
Second: CC[C@@H]1/C=C(\C)C[C@H](C)C[C@H](OC)[C@H]2O[C@@](O)(C(=O)C(=O)N3CCCC[C@H]3C(=O)O[C@H](/C(C)=C/[C@@H]3CC[C@H](Cl)[C@H](OC)C3)[C@H](C)[C@@H](O)CC1=O)[C@H](C)C[C@@H]2OC
The “activity, negative = inhibition” value of the first is lower: -14.4% for the first, 1% for the second.

Going from `O=C(OC[C@@H]1O[C@@](O)(COC(=O)c2cccnc2)[C@H](OC(=O)c2cccnc2)[C@H]1OC(=O)c1cccnc1)c1cccnc1` to `Cc1ccc(S(=O)(=O)NC(=O)NC(C)Cc2ccccc2)cc1` (configuration not stated), the “activity, negative = inhibition” value rises from 4.68% to 5.62%.

First: O=[N+]([O-])O[C@H]1CO[C@H]2[C@@H]1OC[C@H]2O
Second: CCCCCCCCCCCC(=O)OCC(O)C1OCC(O)C1O (configuration not stated)
The “activity, negative = inhibition” value of the first is higher: -2.06% for the first, -3.96% for the second.

Compared with `OCCOC[C@H]1O[C@H](OCCO)[C@H](OCCO)[C@@H](OCCO)[C@@H]1OCCO` (tested in a mixture with another compound), `C/C1=C2/[N-]C(C(CC(N)=O)[C@@]2(C)CCC(=O)NCC(C)OP(=O)([O-])O[C@H]2[C@@H](O)[C@@H](n3cnc4cc(C)c(C)cc43)O[C@@H]2CO)[C@]2(C)N=C(/C(C)=C3N=C(/C=C4N=C1C(CCC(N)=O)C\4(C)C)[C@@H](CCC(N)=O)[C@]\3(C)CC(N)=O)[C@@H](CCC(N)=O)[C@]2(C)CC(N)=O.CC(=O)O.[Co]` (some centres not stated) is lower in “activity, negative = inhibition” value: 8.89% for the first, -13.7% for the second.

Going from `C[S+](C)CC[C@H](N)C(=O)O` to `NC(=O)NC(CCC(=O)O)C(=O)O` (configuration not stated), the “activity, negative = inhibition” value falls from 15.1% to -1.77%.

Compared with `NC(=O)C1CC2(NC(=O)NC2=O)c2cc(F)ccc2O1` (configuration not stated), `Cc1ccccc1N1C(=O)c2cc(N)ccc2N/C1=C\F` is lower in “activity, negative = inhibition” value: 7.43% for the first, -2.75% for the second.

First: CN1[C@@H]2CC[C@@H]1CC(OC(=O)[C@H](CO)c1ccccc1)C2 (some centres not stated)
Second: O=C1C(I)=CC(=C(c2cc(I)c(O)c(I)c2)c2ccccc2C(=O)O)C=C1I
The “activity, negative = inhibition” value of the first is higher: -10.6% for the first, -13.5% for the second.

In the case of `CC1(C)OC[C@@H]2O[C@@]3(C(=O)O)OC(C)(C)O[C@@H]3[C@@H]2O1`, the “activity, negative = inhibition” value is reported as 4.71%.

In the case of `CC(=O)N[C@H]1[C@H](O[C@@H]2c3ccc(c(Cl)c3)Oc3cc4cc(c3O[C@@H]3O[C@H](CO)[C@@H](O)[C@H](O)C3C)Oc3ccc(cc3Cl)C[C@H]3NC(=O)[C@@H](N)c5ccc(O)c(c5)Oc5cc(O)cc(c5)[C@H](NC3=O)C(=O)N[C@H]4C(=O)N[C@H]3C(=O)N[C@@H]2C(=O)N[C@@H](C(=O)O)c2cc(O)cc(O[C@H]4O[C@H](CO)[C@@H](O)C(O)[C@@H]4O)c2-c2cc3ccc2O)O[C@H](CO)[C@@H](O)[C@@H]1O` (some centres not stated), the “activity, negative = inhibition” value is reported as 0.542% [at 12.8 µM].

For `C[C@H]1[C@@H](OC(=O)CCC(=O)O)OC2OC3(C)CC[C@H]4[C@H](C)CC[C@@H]1[C@@]24OO3` (some centres not stated), the Potency was 6.3 nM (active).
For `COc1cc2c(cc1O)CCN[C@@]21CS[C@H]2c3c(OC(C)=O)c(C)c4c(c3C(COC1=O)N1C2C2c3c(cc(C)c(OC)c3O)CC([C@@H]1O)N2C)OCO4` (some centres not stated), the Potency was 0.9 nM (active).
With `C[n+]1c2cc(N)ccc2cc2ccc(N)cc21` the Potency was 708 nM (active).
`CC[C@@]1(O)C[C@H](O[C@H]2C[C@@H](N(C)C)[C@@H](O[C@H]3C[C@@H](O)[C@@H](O[C@H]4CCC(=O)[C@@H](C)O4)[C@@H](C)O3)[C@@H](C)O2)c2c(cc3c(c2O)C(=O)c2c(O)cccc2C3=O)[C@H]1C(=O)OC` was tested, and the Potency was 199 nM (active).
With `CCC(C(=O)O)C1OC(C(C)C(O)C(C)C(=O)C(CC)C2OC3(C=CC(O)C4(CCC(C)(C5CCC(O)(CC)C(C)O5)O4)O3)C(C)CC2C)C(C)CC1C` (configuration not stated) the Potency was 158 nM (active).
`COC1CC2CCC(C)[C@](O)(O2)C(=O)C(=O)N2CCCCC2C(=O)OC(C(C)CC2CCC(O)C(OC)C2)CC(=O)C(C)/C=C(/C)C(O)C(OC)C(=O)C(C)CC(C)C=CC=C/C=C\1C` (some centres not stated) was tested, and the Potency was 2240 nM (active).

From PubChem BioAssay (NCATS)
